# Results published in PubChem BioAssay AID1259422 (The Scripps Research Institute Molecular Screening Center, 2018).
# Screen size: about 640,000 compounds; about 9,300 (1.5%) were called active. For the sample, actives were picked, then their nearest neighbours and some compounds at random. A number with no mark means an inactive call. Rule as the data show it: active = inhibition above about 32%; inactive = the rest.
# Assay: TEAD-YAP interaction inhibition, primary screen, TEAD-YAP interaction inhibitor project, luminescence, HEK-TIYL cells (AID 1259422);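 also: 0% = median of test compound wells and 100% = reference inhibitor wells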
# Conditions: TEAD-Gal4/YAP UAS-luciferase luminescence, at 9.12 µM, stronger effect = higher value
row,SMILES,inhibition
1,COc1cc(C2Nc3ccccc3NC3=C2C(=O)CC(c2ccccc2Cl)C3)cc(Cl)c1O (configuration not stated),54.8% (active)
2,COc1ccc(Nc2nc(C)nc3sc(C)cc23)c(OC)c1,46% (active)
3,OCCNCCCOc1ccc(I)cc1,15.9%
4,O=C(NCC1CCC2(CCN(Cc3ccccc3)CC2)O1)c1ccc(F)c(Cl)c1 (configuration not stated),-14.8%
5,COc1cccc(/C=N/NC(=O)/C(=C/c2ccccc2)NC(=O)c2ccccc2)c1O,21.1%
6,O=C(Cn1c(=O)oc2cc(S(=O)(=O)NC3CCCC3)ccc21)N1CCCCCC1,-0.34%
7,Cc1ccc2cccc(NC(=O)c3cc4ccccc4o3)c2n1,12.1%
8,O=C(c1ccc2nc3ccc(Cl)cc3c(=O)n2c1)N1CCN(c2ccccc2)CC1,5.05%
9,N#Cc1c(NC(=O)CSc2ccc([N+](=O)[O-])cn2)sc2c1CCCC2,-0.26%
10,CC[N+]1=C(C)C(C)(C)c2cc(-c3ccccc3)ccc21,25.8%
11,Cc1cc(=O)oc2c(/C=N\NC(=O)c3ccc(Br)cc3)c(O)ccc12,5.44%
12,Cc1ccc2oc(C(=O)Nc3ccccc3F)cc(=O)c2c1,4.72%
13,Cc1ccc(C2CC(=O)C3=C(C2)Nc2ccccc2N(C(=O)C(F)(F)F)C3c2cccc(Br)c2)cc1 (configuration not stated),7.36%
14,COCCCNC(=O)/C(C#N)=C/c1ccc(-c2cccc(Cl)c2Cl)o1,1.01%
15,COC(=O)c1c(C)oc2c1cc(NS(=O)(=O)c1ccc(Cl)cc1)c1ccccc12,11.4%
16,COc1ccc(-c2nc(CSCC(=O)NC3CCCCCC3)c(C)o2)cc1OC,2.93%
17,c1ccc(CN2CCC(Nc3nc(-c4ccccc4)nc4c3ncn4C3CCCCC3)CC2)cc1,6.01%
18,Nc1c(C(=O)Nc2cccc(C(=O)O)c2)sc2nc3c(cc12)CCCCC3,-17.2%
19,CCC(C(=O)NC(C)C)n1nc(C)c2sc3ccccc3c2c1=O (configuration not stated),4.5%
20,O=C(COc1cc(Cl)ccc1Cl)NCc1ccco1,-2.94%
21,O=C(/C=C\c1ccccc1)N1CCN(Cc2nnnn2-c2cccc(F)c2)CC1,14.7%
22,Cc1ccc2[nH]c3c(=O)n(N)cnc3c2c1,-5.24%
23,COc1ccc(NC(=O)CNC(=O)Cn2cnc3sc(C)cc3c2=O)c(OC)c1,7.78%

row,SMILES,inhibition
1,[O-][n+]1onc2c1CCc1[nH]c(-c3ccccc3)nc1-2,41.9% (active)
2,CCOC(=O)C1=C(C)N=c2s/c(=C\c3ccc(N(C)C)c(Br)c3)c(=O)n2C1c1ccc(OC)c(OC)c1 (configuration not stated),-28.6%
3,COC(=O)N1CCC(C(=O)N(C)C(c2ccc(F)cc2)c2ccccn2)CC1 (configuration not stated),11.1%
4,O=C(Nc1ccc2c(c1)OCCO2)Nc1nnc(N2CCCCCC2)s1,-9.25%
5,COc1ccc(OC(C)C(=O)Nc2ccc3ccccc3c2)cc1 (configuration not stated),39.1% (active)
6,CCCn1nnnc1NC(=O)c1ccc(-c2cccc(Cl)c2)o1,-16.9%
7,CC(C)C(=O)Nc1ccc(-c2nc3ccccc3o2)cc1,44.5% (active)
8,c1ccc(Cn2cc(-c3cnn4c(NCCCN5CCOCC5)ccnc34)cn2)cc1,-1.52%
9,COc1ccc(C(=O)COC(=O)COc2ccccc2C#N)c(OC)c1,7.04%
10,O=C(Cn1cnc2ccc(Br)cc2c1=O)OC1CCCCC1,-11.3%
11,O=C(NCc1cccnc1)C1CCCN(S(=O)(=O)c2ccc3[nH]c(=O)ccc3c2)C1 (configuration not stated),6.17%
12,CC(NC(=O)COC(=O)c1cccc(NS(C)(=O)=O)c1)C12CC3CC(CC(C3)C1)C2 (configuration not stated),-4.62%
13,Cc1cc(C)cc(N2C(=O)N(c3cccc(Cl)c3)C3CS(=O)(=O)CC32)c1 (configuration not stated),-20.4%
14,CN(C)c1ccc(/C=N/Nc2nc(-c3ccccc3)cs2)cc1,-3.84%
15,Cc1ccc(Nc2cc(C(=O)O)c3ccccc3n2)cc1,-9.91%
16,NS(=O)(=O)c1ccc(C(=O)OCc2cccc(Cl)c2Cl)cc1,8.02%
17,Cc1ccc(-c2cc(C(=O)Nc3ccc(Br)cc3Br)c3ccccc3n2)o1,-7.27%
18,Cc1ccc(C)c(C(=O)Nc2ccc3c(c2)N(S(=O)(=O)c2ccc(F)cc2)CCC3)c1,-2.68%
19,N#Cc1cc(-c2ccnc(Nc3ccc(-n4cnc(-c5ccccn5)n4)cc3)n2)cc(N2CCOCC2)c1,43.5% (active)
20,COc1cccc(N2CCN(CC(=O)Nc3ccccc3C(N)=O)CC2)c1,91.2% (active)
21,Cc1cc(N2CCCCC2)nc(NCCNC(=O)C2CCCO2)n1 (configuration not stated),42.3% (active)
22,C(/C=C/c1ccccc1)=Nc1ccc(N2CCOCC2)cc1,18.8%
23,NC(=O)C(C(N)=O)C1OC(=O)C(Cl)=C1Cl (configuration not stated),0.04%

row,SMILES,inhibition
1,COc1ccc(-c2noc(CCC(=O)N(C)C)n2)cc1,-26.2%
2,Cn1c(/N=C/c2nc(-c3cccc4ccccc34)oc2O)nc2ccccc21,-6.43%
3,CCN(CC)C(=O)c1cc(-c2ccc(O)cc2)on1,-1.47%
4,CCOC(=O)c1ccc(NC(=O)C2CC(=O)N(CCc3ccccc3)C(=Nc3ccccc3)S2)cc1 (configuration not stated),5.21%
5,Clc1ccc(-c2cc(NCCCn3ccnc3)ncn2)cc1,-76.3%
6,COc1ccc(-c2cc(C(=O)Nc3sc(C)c(C)c3C#N)c3ccccc3n2)cc1OC,-0.22%
7,CC(=O)Nc1ccc(S(=O)(=O)Nc2ccc(-c3nc4cccnc4s3)cc2)cc1,7.3%
8,Cc1cccc(C(=O)OCC(=O)NC2CCCCC2C)c1O (configuration not stated),7.9%
9,O=C(Nc1ccc(Br)cc1)c1cc2ccccc2c(=O)o1,-8.82%
10,Cc1ccc(OCc2nc3ccccc3n2CC(=O)Nc2cc(C)on2)cc1,-69.6%
11,COc1cc(Nc2ccnc(Nc3ccncc3)n2)cc(OC)c1OC,3.91%
12,OCCNc1nc(N2CCCC2CO)nc2c1ncn2-c1ccsc1 (configuration not stated),14.6%
13,COc1ccc(C[C@@H]2NC(=O)[C@@H]3C[C@H](NCc4cnn(-c5ccccc5F)c4)CN3C2=O)cc1,10.7%
14,Cc1nc(NC(=O)/C=C/c2cccc([N+](=O)[O-])c2)sc1C(=O)N(C)C,-12.3%
15,c1ccc(CN2CCC(Nc3nc(Nc4ccc(N5CCOCC5)cc4)c4ncn(C5CCCCC5)c4n3)CC2)cc1,7.35%
16,CCN(Cc1ccccc1)S(=O)(=O)c1cc(C(=O)Nc2cccc(C)c2)ccc1F,51.1% (active)
17,O=C(Nc1ccc2c3c(cccc13)CC2)c1cc([N+](=O)[O-])cc([N+](=O)[O-])c1,-9.02%
18,CCOc1ccc(Br)cc1S(=O)(=O)Nc1ccccc1C(=O)O,3.25%
19,CC(C)(C)C(=O)Nc1scc(-c2ccc(Br)cc2)c1C(=O)O,38.7% (active)
20,c1cc(N2CCOCC2)n2ncc(-c3ccc4[nH]ccc4c3)c2n1,96.6% (active)
21,O=C(O)C(CCC(=O)N1CCOCC1)N1C(=O)c2ccccc2C1=O (configuration not stated),-9.92%
22,OC(CN1CCN(c2ccccc2F)CC1)Cn1nnnc1-c1ccccc1 (configuration not stated),2.32%
23,CC(=O)NC1C(Oc2ccc(C)cc2C)OC(COC(C)=O)C(OC(C)=O)C1OC(C)=O (configuration not stated),0.55%

row,SMILES,inhibition
1,CCCn1c(=N)c(C(=O)OCC)cc2c(=O)n3cc(C)ccc3nc21,1.52%
2,CCc1ccc(OCC(=O)Nc2nc(C)c(C)s2)c(Br)c1,77.7% (active)
3,CC(NS(=O)(=O)c1cc(Cl)ccc1Cl)C(=O)Nc1ccc2c(c1)OCCO2 (configuration not stated),-9.66%
4,CCN1CCN(C2=C(Cl)C(=O)N(c3cccc(C(=O)OC)c3)C2=O)CC1,23.4%
5,O=C(c1cccc2nc3ccccc3nc12)N1CCCCCC1,-1.97%
6,c1ccc(OCCNc2cc(-c3ccccc3)ncn2)cc1,-25.8%
7,Cc1ccc(OCC(=O)Nc2ccc(-c3nc4cc(C(C)C)ccc4o3)cc2)cc1,20.8%
8,CCCOC(=O)C1=C(C)N(C)C(=O)NC1c1cc(Br)c(O)c(OC)c1 (configuration not stated),3.09%
9,O=C(NN1CC(C(=O)OCc2ccc([N+](=O)[O-])cc2)CC1=O)c1ccccc1 (configuration not stated),5.91%
10,CCOc1cc(/C=C(\C#N)c2nc3ncc(Br)cc3[nH]2)ccc1O,-0.3%
11,COc1ccccc1N1CCN(C(=O)c2ccc(Cl)c([N+](=O)[O-])c2)CC1,49% (active)
12,COc1ccccc1N1C(=O)C2C(C(C)=O)=NN(c3cccc(Cl)c3)C2C1=O (configuration not stated),2.39%
13,CCOc1ccccc1C(=O)Nc1c(C(=O)Nc2ccccc2F)oc2cccnc12,41.9% (active)
14,CCc1nc(SCC(=O)Nc2nc(C)c(C)s2)c2ccccc2n1,5.48%
15,Cc1cc(C(=O)COC(=O)c2cc(Cl)cc(Cl)c2N)c(C)n1CC1CCCO1 (configuration not stated),7.73%
16,CCCn1c(-c2ccc(S(=O)(=O)N(C)C)cc2)csc1=Nc1ccccc1,35.3% (active)
17,COc1cc(NS(=O)(=O)c2ccc3ccccc3c2)c2ncccc2c1,38.5% (active)
18,CCCn1c(SCC(=O)Nc2nc(C)cs2)nnc1-c1ccccn1,12.5%
19,CCOC(=O)C1=C(C)N=c2s/c(=C/c3cc(Br)c(N4CCOCC4)o3)c(=O)n2C1c1ccc(OC)cc1 (configuration not stated),4.11%
20,N#Cc1ccccc1N=c1oc2ccccc2cc1-c1nc2ccccc2[nH]1,-44.7%
21,COc1ccc(Cl)cc1S(=O)(=O)N1CCN(CC(=O)Nc2ccc(C(N)=O)cc2)CC1,3.37%
22,N#CC(C#N)=C1SCC(=O)N1c1ccc(F)cc1,-0.92%
23,Cc1ccc(Nc2nc(-c3ccc(Cl)cc3)cs2)cc1,-86.7%
